Laboratory results taken from PubChem BioAssay (Tox21).
Unmarked numbers belong to inactive results. The call rests on the fitted dose curve; in most records, active means well fitted inhibition curve with a large enough effect in the repeat runs (not every such curve was filed as active); inconclusive means weak or mixed curves; inactive means flat fitted curve, though single readings scatter.

Target: Thyrotropin-releasing hormone receptor (Homo sapiens) (UniProt P34981)
Test: qHTS assay to identify small molecule antagonists of the thyrotropin-releasing hormone receptor (TRHR) signaling pathway (AID 1346877)
Settings: TRHR-HEK293, TRH-induced calcium fluorescence, antagonist mode; series mostly up to 51.3 µM; activity, negative = inhibition: at the top concentration
Source text: National Center for Advancing Translational Sciences [NCATS]
NIH Chemical Genomics Center [NCGC]
U.S. Environmental Protection Agency [EPA]
National Institutes of Environmental Health Sciences [NIEHS]
National Toxicology Program [NTP]
U.S. Food and Drug Administration [FDA]
Thyrotropin-releasing hormone (TRH) receptor (TRHR) is a G-protein-coupled receptor which binds the tripeptide thyrotropin releasing hormone. TRHR is found in the brain and, when bound by TRH, acts (through phospholipase C) to increase intracellular inositol trisphosphate. It plays a crucial role in the anterior pituitary where it controls the synthesis and secretion of thyroid stimulating hormone and prolactin. The TRHR-Hek293 assay is a cell-based assay, and it has the potential to screen G protein-coupled receptors. A compound/drug can either activate (agonist) or suppress (antagonist) GPCRs that can be monitored by levels of intracellular calcium. In this assay, the Tox21 10K compound library was screened to identify potential TRHR antagonists.
Tox21 Assay Protocol Summary:
The TRHR-Hek293 cells were dispensed at 1500cells/4uL/well in 1536-well black-clear bottom plates using a Multidrop dispenser. After the assay plates were incubated at a 37 C/5% CO2 incubator for 18 hours, 4 uL of Dye-Loading Solution was added to each well. The plates were incubated at 37 C for 2 hours. For agonist mode, 23 nL of compounds dissolved in DMSO, positive controls or DMSO only was transferred to the assay plate by a pin tool. The fluorescence intensity in the plates was measured using FDSS 7000EX kinetic plate reader for 3 min at 1 sec intervals. For antagonist mode, 23 nL of compounds dissolved in DMSO, positive controls or DMSO only was transferred to the assay plate by a pin tool. After 5 min incubation at room temperature, 1 uL of TRH was added on the top of the cell/compound mixtures to achieve a final agonist concentration of 1 nM. The fluorescence intensity in the plates was measured using FDSS 7000EX kinetic plate reader for 3 min at 1 sec intervals. Each test compound was measured at 15 concentrations and in triplicates.
On the % scale 0 is the no-effect control and ±100 the full control effect.

Thyrotropin-releasing hormone receptor (Homo sapiens), sequence (P34981 whole entry, looked up): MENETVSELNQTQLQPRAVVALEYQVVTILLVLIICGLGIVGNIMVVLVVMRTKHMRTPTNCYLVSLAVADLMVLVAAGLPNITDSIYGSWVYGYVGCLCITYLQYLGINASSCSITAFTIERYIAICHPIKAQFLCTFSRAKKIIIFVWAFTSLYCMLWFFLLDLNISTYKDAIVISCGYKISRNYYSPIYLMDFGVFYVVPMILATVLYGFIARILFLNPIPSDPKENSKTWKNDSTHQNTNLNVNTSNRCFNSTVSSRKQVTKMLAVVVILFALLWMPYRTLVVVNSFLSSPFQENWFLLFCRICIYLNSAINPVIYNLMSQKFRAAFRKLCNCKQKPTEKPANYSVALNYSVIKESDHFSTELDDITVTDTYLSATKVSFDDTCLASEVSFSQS

SMILES	activity, negative = inhibition
COc1ccc(NS(=O)(=O)c2ccc(N)cc2)nn1	0.456% [at 23.6 µM]
N#CCCOCCOCCC#N	-7.76%
COc1ccc(N=Nc2cc(C)c(N=Nc3ccc(S(=O)(=O)O)cc3)cc2OC)cc1	3.51%
CC(C)COC(=O)COc1ccc(Cl)cc1Cl	-11.6%
CCCOC(=O)CCCCC(=O)OCCC	-3.16%
CCCCCC(=O)OCC	6.1%
CCc1nccnc1C	4.04%
NS(=O)(=O)c1cc2c(cc1Cl)NC(C(Cl)Cl)NS2(=O)=O (stereo not given)	0.476% [at 23.6 µM]
Cc1ccccc1C(=O)N1CC/C(=N\OS(=O)(=O)O)c2ccc(Cl)cc21	12.2% [at 23.6 µM]
Nc1ccc(C(=O)OCC(O)CO)cc1 (stereo not given)	-1% [at 23.6 µM]
COc1cccc2sc(N)nc12	1.96%
CCCCOC(=O)C(=O)OCCCC	-2.86%
Cc1ccccc1OCC1CO1 (stereo not given)	2.2%
CCCCCCCC[Si](OCC)(OCC)OCC	1.37%
CCC(=O)c1ccc(O)cc1	-0.474% [at 23.6 µM]
OC(CCN1CCCCC1)(c1ccccc1)c1ccccc1	1.05% [at 23.6 µM]
CCOC(=O)C(=O)c1csc(NC=O)n1	0.151% [at 23.6 µM]
Cc1oc(=O)oc1CN1CCN(c2cc3c(cc2F)c(=O)c(C(=O)O)c2n3C(C)S2)CC1 (stereo not given)	-5.22% [at 23.6 µM]
O=S1(=O)CCCC1	5.36%
Cn1c(=O)c2c(ncn2CC2OCCO2)n(C)c1=O	-4.55% [at 23.6 µM]

SMILES	activity, negative = inhibition
COc1cc([N+](=O)[O-])ccc1N	18.2%
Cc1cc(O)c2c(c1)C(=O)c1cccc(O)c1C2=O	0.483% [at 23.6 µM]
O=C1NC2NC(=O)NC2N1 (stereo not given)	-4.59%
O=C(CN1CCN(Cc2ccc3c(c2)OCO3)CC1)N1c2ccccc2Sc2ccccc21	0.324% [at 23.6 µM]
CCCCCC1CCCC(=O)O1 (stereo not given)	0.0378%
CC(C)(C)NCCO	-8.87%
COC(OC)C(C)c1ccccc1 (stereo not given)	1.74%
F[Si-2](F)(F)(F)(F)F	1.07%
Cc1cccc(NC(=S)N(C)C)c1	8.76%
Nc1ccc(/C=C/c2ccc(N)cc2S(=O)(=O)O)c(S(=O)(=O)O)c1	-5.44% [at 0.194 µM]
CCOC(=O)CC(CC(=O)OCC)(OC(C)=O)C(=O)OCC	16.1%
CCCOCCOCCOCCO	-6.82%
C=CCOc1cc(Cl)ccc1C(=O)NCCN(CC)CC	-2.58% [at 23.6 µM]
C1=CCC(c2ccccc2)CC1 (stereo not given)	-0.616%
Cc1ncc([N+](=O)[O-])n1CC(O)CCl (stereo not given)	8.39% [at 23.6 µM]
CC1=NN(c2ccc(S(=O)(=O)O)cc2)C(=O)C1N=Nc1ccccc1 (stereo not given)	0.483%
O=C1OC(=O)c2cc(Oc3ccc4c(c3)C(=O)OC4=O)ccc21	-1.68%
Nc1ccnc(=O)[nH]1	-1.72%
C1=C\CC/C=C\CC/1	-0.0884%
CCC1COC(=O)O1 (stereo not given)	2.66%
